ADAM17 inh = ADAM17 inhibition, QFRET primary screen. P78536. recombinant ADAM17, EDANS/DABCYL FRET peptide cleavage. inhibition, % at 6.95 µM. 0.83% of 370,000 active;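 active = inhibition above the mean of compounds lying between control limits plus 3 SD, set per campaign, cut at about 8.5% in these data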;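 note: 0% = DMSO-only wells as the low control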
FGF22 binding = FGF22 (human) thermal shift binding | 1.5% of 340,000 active | recombinant FGF22 thermal shift, SYPRO orange fluorescence; percent of sucrose octasulfate shift, DMSO zero | activity (Tm shift, normalised), % at 9.99 µM | AID 651658;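 active = mean Tm shift, scaled 0 neutral to 100 positive control, at about 1.3% or above, every replicate too, limit read from the data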
Target sequence (Q9HCT0 whole entry, looked up): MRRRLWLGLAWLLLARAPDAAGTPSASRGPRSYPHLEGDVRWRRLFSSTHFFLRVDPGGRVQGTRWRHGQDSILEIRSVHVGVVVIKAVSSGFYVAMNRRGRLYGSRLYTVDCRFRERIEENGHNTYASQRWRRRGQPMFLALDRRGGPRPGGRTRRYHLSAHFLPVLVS
ADAM10 inh = inhibitors of human ADAM10 | O14672 | recombinant ADAM10, EDANS/DABCYL FRET peptide cleavage, 3 h | inhibition, % at 7 µM | 0.62% of 370,000 active | AID 720582;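 active = inhibition above a per-campaign cutoff equal to the mean of compounds falling between control-based bounds plus 3 SD, cut at about 20% in these data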;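 note: 0% = DMSO wells while the 100% control is not disclosed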
rRNA inh HTS = inhibits bacterial ribosomal RNA function over humanized ribosomes | E. coli WT GFP vs humanized-ribosome RFP mutants, fluorescence, 24 h; active compounds read low; DMSO median 0, no signal -100 | GFP signal change (wild-type ribosome), % (concentration not given with the values) | 1.6% of 350,000 active | AID 720706;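 active = significant combined selectivity score with lowered wild-type GFP, culture density cut under 30%, mutant RFP and density less affected; inactive = any of these conditions unmet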
proKLK7 act = proKLK7 (human) activation, primary screen | P49862 | purified proKLK7, EDANS-DABCYL substrate fluorescence; 100% is mature enzyme control, 0% vehicle | activation, % at 7 µM | 0.9% of 370,000 active | AID 652039;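 active = activation above the mean of all tested compounds plus 3 SD, computed per campaign excluding outliers beyond control limits, cut at about 13% in these data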
Target sequence (P49862 whole entry, looked up): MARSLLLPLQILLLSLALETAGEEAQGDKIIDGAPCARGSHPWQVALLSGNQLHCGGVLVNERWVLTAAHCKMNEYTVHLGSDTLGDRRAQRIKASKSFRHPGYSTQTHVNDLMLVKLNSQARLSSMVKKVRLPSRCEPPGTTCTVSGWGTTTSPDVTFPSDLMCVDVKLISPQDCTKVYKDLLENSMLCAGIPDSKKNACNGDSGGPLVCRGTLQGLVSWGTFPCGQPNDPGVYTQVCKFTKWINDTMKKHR
proKLK7 act conf = confirmation of human kallikrein-7 zymogen activators; AID 686949; 68% of 3,200 active; purified proKLK7, EDANS-DABCYL substrate fluorescence; scaled: vehicle 0, mature enzyme 100; activation, % at 7 µM; shares compounds with proKLK7 act;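 active = activation, as change over the incubation, above the mean of all tested compounds plus 3 SD, cut at about 13% in these data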
EDANS-DABCYL int = counter-screen for kallikrein-7 activators: EDANS-DABCYL optical interference; AID 686952; 80% of 3,200 active; shares compounds with proKLK7 act; EDANS-DABCYL substrate fluorescence interference, no enzyme, 4 h; solvent 0%, active enzyme control 100%; activation, % at 7 µM;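 active = activation above the all-compound mean plus 3 SD, ignoring values outside control-based bounds, cut at about 4.8% in these data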;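 note: value is the 4 h activation minus the activation read at time zero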
K7 EDANS ctr = counter-screen for kallikrein-7 activators: EDANS-DABCYL interference, dose response. EDANS-DABCYL peptide fluorescence interference, no enzyme. shares compounds with proKLK7 act. 20% of 250 active. AID 720493. EC50, µM;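 active = compounds that raise the fluorescence signal in this interference counterscreen, with EC50 at or below 10 µM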;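 note: intact quenched peptide substrate alone read at 355 nm excitation and 520 nm emission; signal is fluorescence gain from T0 to T4 after four hours at room temperature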
Numbers without * were called inactive; i = inactive; . = no result shown. Shown are actives, neighbours in structure and some others; about 3.8% of the full set was active somewhere.

SMILES	ADAM17 inh	FGF22 binding	ADAM10 inh	rRNA inh HTS	proKLK7 act	proKLK7 act conf	EDANS-DABCYL int	others
CCOC(=O)c1cnn2c(C)cc(-c3ccccc3)nc12	-197	.	i	.	24*	21*	32*
CC(C)(C)OC(=O)CN1c2cccc3cccc(c23)S1(=O)=O	-71	0	-163	-44	13*	6	13*
CCN(CC)C(=O)[C@H]1C[C@H](CC(=O)NCCCOC)C(=O)N2CCc3c([nH]c4cc(-c5ccco5)ccc34)[C@]12C	-102	0	-375	16	164*	166*	206*
Cc1ccccc1-c1ccc([C@H]2[C@@H](CO)N3C(=O)CN(C(=O)c4cccnc4)C[C@H]23)cc1	.	.	.	-2	.	.	.
Cc1cc(=O)oc2c(CN3CCCCC3)c(O)ccc12	i	0	i	7	118*	71*	73*
CNc1cnc(-c2ccc(F)c(F)c2F)cn1	-487	0	i	3	13*	13*	13*
CC(=O)NNC(=O)CCn1c2c(c3ccccc31)CCCC2	-2	0	2	16	1	.	.
C[C@@H]1CN([C@H](C)CO)C(=O)Cc2cc(NC(=O)C3CCCCC3)ccc2O[C@@H]1CN(C)Cc1ccccc1	.	0	.	-4	.	.	.
CC(=O)c1ccc(/C=C/c2nc3ccccc3n2C)o1	i	0	i	.	40*	71*	71*
COc1cc(OC)cc(-c2c(-c3ccc(F)cc3)c3cc(-c4ccc(OC)nc4)ccc3n2C)c1	-1	0	-7	8	-1	.	.
COc1ccc(-c2cn(CC[C@H]3CC[C@H](NC(=O)Cc4ccccn4)[C@@H](CO)O3)nn2)cc1	.	0	.	3	.	.	.
C[C@@H]1CN([C@H](C)CO)S(=O)(=O)c2ccc(C#CCN(C)C)cc2O[C@H]1CN(C)Cc1ccc2c(c1)OCO2	.	0	.	-3	.	.	.
Cc1cc(C)n(/C(=C\N(C)C)C(=O)c2cccc([N+](=O)[O-])c2)n1	0	0	2	3	-1	.	.
O=C(Nc1ccc(C(F)(F)F)cc1)N1[C@@H]2CNC[C@H]1C2c1ccc(-c2ccc(F)cc2)cc1 (stereo partly specified)	.	.	.	-57	.	.	.
Cc1cc(C(=O)Nc2ccccc2)c(C)o1	-4	.	-8	.	1	.	.
COc1ccc2c3c(n(C)c2c1)[C@H](CO)N(C(=O)CC1CC1)CC31CCN(C(=O)C2CCCC2)CC1	.	0	.	-6	.	.	.
CC(=O)N[C@@H]1CC[C@H](CCNC(=O)C2CCCC2)O[C@H]1CO	.	0	.	1	.	.	.
CCOC(=O)COc1ccc2c(c1)C(=O)CC1(CCCCC1)O2	-333	.	i	.	24*	14*	10*	K7 EDANS ctr=>69
COc1ccc2c3c([nH]c2c1)[C@@H](CO)N(C(=O)Nc1ccccc1F)CC31CCN(C(=O)c2ccccc2F)CC1	.	.	.	-5	.	.	.
C[C@@H]1CN([C@@H](C)CO)C(=O)Cc2cc(NC(=O)CCC(F)(F)F)ccc2O[C@@H]1CN(C)Cc1ccccc1	.	0	.	-1	.	.	.
CN1CCN(C(=O)C[C@@H]2CC[C@H]3[C@@H](COC[C@@H](O)CN3S(=O)(=O)c3cccc(F)c3)O2)CC1	.	0	.	-2	.	.	.
Cc1sc(-c2ccncc2)nc1OC(=O)c1ccc(F)cc1F	1	0	-4	8	14*	13*	11*	K7 EDANS ctr=i
COc1ccc(-c2ccnc3cc(C(=O)O)nn23)cc1	-142	0	-414	15	13*	34*	32*
COc1cc(-c2coc3c(C(=O)NCc4ccccc4)cccc23)ccc1O	1	0	12	-23	0	.	.
NC(=O)COc1ccc2cc(-c3ccc(F)cc3)c(=O)oc2c1	i	0	i	6	33*	-14	-63
SMILES	ADAM17 inh	FGF22 binding	ADAM10 inh	rRNA inh HTS	proKLK7 act	proKLK7 act conf	EDANS-DABCYL int	others
CN1C=CC2=C(C#N)C(N)C(C#N)(C#N)C(c3ccccc3)C2C1 (stereo unspecified)	-80	.	-295	.	25*	33*	35*
CC1(C)CC(=O)c2cc(OCC(=O)NCc3cccnc3)ccc2O1	i	0	i	-7	48*	62*	66*
O=C(NC(=O)c1ccc(F)cc1)Nc1nc(-c2cccs2)cc(C(F)(F)F)n1	-9	0	-39	8	-1	.	.
Cc1cc(C)c(NC(=O)COC(=O)c2cc([N+](=O)[O-])ccc2N2CCOCC2)c(C)c1	-2	0	-5	.	0	.	.
COc1ccc(N(CC(=O)Nc2cccc(C(=O)O)c2)S(=O)(=O)c2c(C)noc2C)cc1	4	.	-1	.	17*	-1	0
CCN(CC)CCn1c2ccccc2c2cnc(N)c(C#N)c21	-121	.	-427	.	18*	7	3
COC(=O)C1=CN(C2CC2)C=C(C(=O)OC)C1c1ccccc1OC	i	.	i	.	37*	78*	78*
C[C@H]1CN([C@@H](C)CO)C(=O)c2cc(-c3cccc(C#N)c3)cnc2O[C@@H]1CN(C)Cc1ccccc1	.	0	.	1	.	.	.
CCCC(=O)Oc1ccc2c(C)cc(=O)oc2c1	i	0	i	0	656*	686*	706*
CCN1CCN(Cc2c(O)ccc3c(=O)c(-c4ccccc4OC)coc23)CC1	-447	.	i	.	50*	73*	78*
COC1CCN(Cc2cn(Cc3ccccc3)nc2-c2cc3ccccc3o2)CC1	-1	0	4	1	1	.	.
O=C(COc1ccccc1Cl)N1CCN(c2ccc([N+](=O)[O-])c(N3CCCCC3)c2)CC1	-1	0	-2	0	0	.	.
O=C(C[C@H]1C=C[C@H](NS(=O)(=O)c2ccccc2)[C@@H](CO)O1)N1CCC(Cc2ccccc2)CC1	.	0	.	2	.	.	.
Cc1cc(-c2nc3ncccc3o2)ccc1N	i	.	i	.	40*	67*	67*
CCN1CCN(CCCNC(=O)c2cc3c(s2)-c2ccccc2OC3)CC1	i	0	i	-7	37*	73*	70*

Screening data deposited in PubChem BioAssay by several laboratories.
